Only some compounds are listed: those with a hit (about 3.8% of all), similar ones and a draw of the others.
ATXN2 expr inh: reduces ATXN2 reporter expression in HEK-293 cells. Potency, µM (highest dose often 57 µM), most hits filed as inhibitors. HEK-293 ATXN2-luciferase reporter, luminescence, 24 h. 0.72% of 360,000 active. AID 1745845; also: nearly all actives have a fitted effect of over 55% in size
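ATXN2-luciferase reporter cells (luciferase flanked by upstream and downstream ATXN2 gene portions) were treated 24 h at 37 °C with compounds at up to 57 uM. SteadyGlo luminescence gave expression; GF-AFC fluorescence gave viability.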
HT1080-NT tox: kills 2HG-producing HT-1080-NT fibrosarcoma cells | 1.6% of 360,000 active | HT-1080-NT fibrosarcoma viability, CellTiter-Glo ATP luminescence, 48 h | Potency, µM (titrated, usually from 46.1 µM), most hits filed as cytotoxic;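 also: NT is the 2HG producing partner of a matched IDH1 knockdown line; nearly all actives have a fitted effect of over 55% in size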
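Viability of the 2HG-overproducing fibrosarcoma line after 48 hours of compound exposure at 37 degrees C was determined by luminescence with CellTiter-Glo, and concentration-effect curves were then fitted and categorized.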
HT1080 IDH1KD tx: HT-1080 IDH1 knockdown cell toxicity (counter line) | HT-1080 IDH1 knockdown viability, ATP luminescence, 48 h | Potency, µM (top dose mostly 46.1 µM), hits mostly cytotoxic | 2% of 360,000 active
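After a 2 h attachment period, IDH1KD HT-1080 cells took pin-transferred compound for 48 h at 37 °C; ATP-based luminescence after 10 min room-temperature reagent incubation reported viability.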
HepG2 tox-1: counter-screen for TGF-b inhibitors: cytotoxicity in HepG2 cells. HepG2 CAGA-GFP viability, ATP luminescence, 18 h. Potency, µM (series often up to 46.1 µM), most hits filed as cytotoxic. 0.76% of 410,000 active
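HepG2 CAGA-GFP cells (1000/well, DMEM with 1% FBS) received compound, then TGF-beta at 500 pg/mL final, and were incubated 18 hours at 37 degrees C. Viability was read by CellTiter-Glo luminescence. Media-only wells were set as complete cell-killing and DMSO as no toxicity.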
ATXN viability: cell viability loss in ATXN counter-screen; S2 cells (HEK-293 line with an ATXN2-luciferase reporter) viability, CellTiter-Fluor protease fluorescence, 24 h; Potency, µM (titrated, usually from 56.7 µM), usual class: cytotoxic; 0.49% of 400,000 active; AID 651635; also: nearly all actives have a fitted effect of over 40% in size
TGFb inhibitor: inhibitors of TGF-b signaling; 1.2% of 410,000 active; AID 588855; Potency, µM (highest dose often 46.1 µM), hits mostly inhibitors; HepG2 CAGA-GFP TGF-b/SMAD3 reporter, GFP fluorescence, 18 h; TGF-beta stimulated, 500 pg/mL final; also: nearly all actives have a fitted effect of over 65% in size
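HEPG2 CAGA-GFP cells (1000/well, DMEM with 1% FBS) were pre-incubated 2 h at 37 degrees C, given compound by pin tool, then stimulated with TGF-beta at 500 pg/mL final for 18 h before per-cell GFP fluorescence imaging.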
TGFb CAGA inh: TGF-b pathway inhibition, cherry-pick retest. Potency, µM (series often up to 46.1 µM), hits mostly inhibitors. HepG2 CAGA-GFP TGF-b reporter, GFP fluorescence, 18 h; cells stimulated with TGF-beta, 500 pg/mL. 63% of 1,600 active. shares compounds with TGFb inhibitor; also: nearly all actives have a fitted effect of over 65% in size
HepG2 tox-2: counter-screen for TGF-b inhibitors: cytotoxicity in HepG2 cells. AID 720535. Potency, µM (top dose mostly 46.1 µM), most hits filed as inhibitors. HepG2 CAGA-GFP viability, ATP luminescence, 18 h; cells stimulated with TGF-beta, 500 pg/mL. shares compounds with TGFb inhibitor. 27% of 1,600 active; also: nearly all actives have a fitted effect of over 70% in size
CCL64 TGFb inh: TGF-b inhibition, CCL64 orthogonal assay; Potency, µM (titrated, usually from 46.1 µM), most hits filed as inhibitors; CCL64 CAGA-GFP reporter, TGF-b stimulated, GFP fluorescence, 18 h; shares compounds with TGFb inhibitor; 41% of 1,600 active; also: nearly all actives have a fitted effect of over 65% in size
TGFb COP inh: validation of TGF-b inhibitors in HepG2 COP promoter reporter; shares compounds with TGFb inhibitor; HepG2 COP-GFP TGF-b reporter, GFP fluorescence, 18 h; cells stimulated by added recombinant TGF-beta; Potency, µM (top dose mostly 46.1 µM), actives largely listed as inhibitors; 3% of 1,600 active; also: nearly all actives have a fitted effect of over 70% in size
Hits are given with their value; n = inactive; u = inconclusive; x = not tested or not shown; ! = not active in a repeat. Calls follow the shape of the dose curve; as a rule, active = well fitted curve in the direction sought with a large enough effect; inconclusive = small, poorly fitted or top-dose-only effect, or another doubt; inactive = no such curve, though single readings can be large; an effect the other way counts as inactive or inconclusive.

SMILES	ATXN2 expr inh	HT1080-NT tox	HT1080 IDH1KD tx	HepG2 tox-1	ATXN viability	TGFb inhibitor	TGFb CAGA inh	HepG2 tox-2	CCL64 TGFb inh	TGFb COP inh
CCc1ccccc1-n1c2c(cc(-c3nc(-c4ccc(Cl)cc4)cs3)c1=O)C(=O)CC(C)(C)C2	n	x	x	n	n	n	x	x	x	x
Cc1cc(C)nc(-n2nc(C)cc2NC(=O)CN2CCC(C)CC2)n1	n	n	n	n	n	15.8µM	u	n	n	n
CCC(C)Sc1cccc(-c2nc3cc(C)ccn3c2NCc2ccccc2)c1 (configuration not stated)	u	21µM	26µM	n	u	16µM	u	u	16µM	n
COc1ccc(/C=N\NC(=O)c2ccccc2[N+](=O)[O-])cc1COc1c(F)c(F)c(F)c(F)c1F	n	n	n	n	n	8.91µM	2.59µM	u	u	n
C/C(=N\NC(=O)C1CC1(c1ccccc1)c1ccccc1)c1cccc([N+](=O)[O-])c1 (configuration not stated)	n	n	n	n	n	n	x	x	x	x
COCc1c(C(=O)N2CC3CCC2C3)cnn1-c1nccc(-c2ccccc2OC)n1 (configuration not stated)	x	x	x	x	n	x	x	x	x	x
Cc1ccc(C)c(S(=O)(=O)c2nnn3c2nc(NC2CCCC2)c2sccc23)c1	x	x	x	n	x	n	x	x	x	x
O=C(Cn1nc(-c2ccccc2)c2ccccc2c1=O)Nc1ccc(O)cc1	x	n	n	n	n	n	x	x	x	x
C/C=C(\C)C(=O)NCCN1C2=NC[C@H](Cc3ccccc3)N2C[C@H]1Cc1ccc(O)cc1	n	n	n	n	n	n	x	x	x	x
COc1ccc(Cl)cc1Cn1c(C)c(C(=O)NCc2ccc(F)cc2)sc1=O	n	n	u	n	n	14.1µM	u	n	u	n
Cc1cc2[nH]c3ccccc3c2c(C)n1	u	n	u	n	n	u	x	x	x	x
O=C(c1[nH]c(C(F)(F)F)nc1-c1ccccc1)N1CCN(c2cccc(C(F)(F)F)n2)CC1	n	1.3µM	1.84µM	n	n	11.2µM	16.4µM	n	13µM	n
O=C(Nc1ccccc1)Nc1nnc(CSCc2ccccc2Cl)s1	u	u	u	n	u	7.9µM	u	n	u	n
COc1cc(CN2CCc3ccccc3C2)ccc1O	x	u	u	n	18µM	4.5µM	7.3µM	15µM	2.9µM	n
CCCSc1nsc(NC(=O)Nc2ccc(F)cc2F)n1	x	u	n	n	x	8.91µM	6.51µM	5.8µM	7.31µM	n
O=C(Nc1cccc(Cl)c1)c1cc(N=Nc2ccc([N+](=O)[O-])cc2Cl)ccc1O	x	n	n	n	u	u	4.61µM	5.17µM	2.31µM	n
C[C@@H](CN1C2=NC[C@H](Cc3ccc(O)cc3)N2C[C@H]1Cc1ccc(O)cc1)NC(=O)CCC1CCCCC1	n	n	n	n	n	n	x	x	x	x
CC(=O)N1CCC[C@H]1C(=O)NCC1Cc2cc(C)cc(-c3ccc(Cl)cc3)c2O1 (some centres not stated)	x	x	x	x	n	x	x	x	x	x
COc1ccccc1NC(=O)c1cc2cc(Br)ccc2cc1O	x	u	u	n	n	5.62µM	7.31µM	8.2µM	5.8µM	n
Cc1cc(C(=O)N/N=C/c2c(C)[nH]n(-c3ccccc3)c2=O)n[nH]1	n	n	n	n	n	n	x	x	x	x
O=C(CS(=O)(=O)c1ccccc1)Nc1ccc(Cl)cn1	n	n	n	n	n	n	x	x	x	x
O=C(c1ccc(Cn2c(=O)[nH]c3ccccc3c2=O)cc1)N1CCN(c2ccccn2)CC1	n	n	n	n	n	u	x	x	x	x
Cc1ccc(SC[C@H](C)CN2CC[C@H](C(C)(C)C)CCC2=O)cc1	n	n	n	11µM!	n	10µM	u	u	21µM	n
COC(C(=O)C(O)C(C)O)C1Cc2cc3cc(OC4CC(OC5CC(O)C(O)C(C)O5)C(O)C(C)O4)c(C)c(O)c3c(O)c2C(=O)C1OC1CC(OC2CC(OC3CC(O)C(OC)C(C)O3)C(O)C(C)O2)C(O)C(C)O1 (configuration not stated)	10µM	u	0.0103µM	n	u	1µM	0.366µM	0.092µM	1.64µM	n
COc1cccc(Cn2nc(SC)c(S(=O)(=O)c3ccccc3)c2N(C(C)=O)C(C)=O)c1	n	x	x	n	u	u	x	x	x	x
SMILES	ATXN2 expr inh	HT1080-NT tox	HT1080 IDH1KD tx	HepG2 tox-1	ATXN viability	TGFb inhibitor	TGFb CAGA inh	HepG2 tox-2	CCL64 TGFb inh	TGFb COP inh
Cc1onc(-c2c(Cl)cccc2Cl)c1-c1nnc(-c2ccc(Cl)cc2)o1	n	n	n	n	u	n	x	x	x	x
CCc1nc2c(OCc3cc(Cl)cc(Cl)c3)cccn2c1N(C)C(=O)c1ccc(OC)cc1	u	u	u	n	u	3.98µM	u	u	u	n
CC(=O)Nc1ccc(SC[C@H](Cc2ccccc2)N2CC[C@@H](C(C)(C)C)CCC2=O)cc1	u	u	16µM	n	32µM	10µM	26µM	u	u	n
CN1CCc2c(sc(NC(=O)c3ccc([N+](=O)[O-])o3)c2C(N)=O)C1	u	6.5µM	0.58µM	n	u	1.8µM	0.58µM	2.3µM	u	n
Cc1c(C(=O)N/N=C/c2ccc(N(C)C)cc2)[nH]c2ccc(Cl)cc12	n	5.8µM	u	n	u	4.47µM	2.31µM	n	u	n
COc1cc(OC)c2c(-c3cccc(-c4ccoc4)c3)cc(=O)oc2c1	u	u	u	n	u	u	x	x	x	x
CC1=C(C(=O)Nc2cccc(F)c2)C(c2ccsc2)C2=C(CC(C)(C)CC2=O)N1 (configuration not stated)	n	u	2.06µM	n	u	10µM	u	n	n	n
Cn1c(/C=C/c2ccc([N+](=O)[O-])o2)nc2ccccc2c1=O	7.9µM	u	u	n	6.3µM	2.2µM	u	6.5µM	5.2µM	u
O=C(Oc1ccc(Cl)c2cccnc12)c1cccnc1	n	u	u	n	x	10µM	n	n	u	n

Source: PubChem BioAssay
